Screening results (PubChem)
Sampled rows, rich in hits. Any-hit rate of the full collection: about 2.4%.
D2 ag-1: Beta-Arrestin HTS for Positive Allosteric Modulators of the Human D2 Dopamine Receptor: Agonists; D(2) dopamine receptor (Homo sapiens), P14416; DiscoveRx PathHunter D2 beta-arrestin, luminescence, 90 min; 100% = 57 uM dopamine signal; activation, % (concentration not given with the values); actives 0.084% (n = 360,000); in the data active = activation above about 40%
Target sequence (P14416 whole entry, looked up): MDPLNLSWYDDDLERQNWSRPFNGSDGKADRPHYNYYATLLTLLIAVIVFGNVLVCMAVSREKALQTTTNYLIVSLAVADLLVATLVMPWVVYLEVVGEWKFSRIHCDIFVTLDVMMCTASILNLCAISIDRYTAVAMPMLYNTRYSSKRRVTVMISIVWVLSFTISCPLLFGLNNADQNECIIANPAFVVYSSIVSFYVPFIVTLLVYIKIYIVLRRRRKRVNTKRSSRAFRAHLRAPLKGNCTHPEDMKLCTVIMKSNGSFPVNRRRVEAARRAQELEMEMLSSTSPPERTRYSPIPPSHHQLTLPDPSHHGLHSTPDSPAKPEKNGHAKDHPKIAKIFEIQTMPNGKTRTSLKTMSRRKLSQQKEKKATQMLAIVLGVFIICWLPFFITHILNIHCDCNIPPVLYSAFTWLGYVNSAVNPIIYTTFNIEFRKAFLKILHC
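DiscoveRx PathHunter D2 beta-arrestin cells (2,100/well) attached overnight, then compound-stimulated 90 min at 37 C in HBSS/10 mM HEPES/0.1% Tween-20 buffer; beta-galactosidase complementation read by luminescence after 1 h at ambient temperature. Dopamine 57 uM final (EC100) as control.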
D2 ag-2: HTS Assay for Allosteric Agonists of the Human D2 Dopamine Receptor: Primary Screen for Agonists | actives 0.53% (n = 340,000) | HEK293 T-REx D2 cells, calcium flux agonist mode | activation, % at 2 µM;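 active = activation over 3 SD above normal in the single-dose calcium agonist read, cut at about 30% in these data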; note: 0% is about no effect
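In this primary screen, compounds producing a positive calcium signal within 180 s of addition to tetracycline-induced, force-coupled HEK293 Trex D2 cells are flagged; cells are dye-loaded with a no-wash calcium kit beforehand.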
D2 PAM-1: HTS Assay for Positive Allosteric Modulators of the Human D2 Dopamine Receptor: Primary Screen for Potentiators; D(2) dopamine receptor (Homo sapiens), P14416; actives 0.34% (n = 340,000); potentiation, % at 10 µM; HEK293 T-REx D2, calcium flux, EC20 dopamine potentiation;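 active = potentiation over 3 SD above the plate norm, cut at about 30% in these data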; note: 0% is about no effect
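Tetracycline-induced HEK293 T-REx cells force-coupled to calcium signalling expressed D2; compounds were pin-added after a 10 s baseline, read kinetically 180 s, then an EC20 dopamine challenge followed with a further 180 s calcium read.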
D2 antag: HTS Assay for Allosteric Antagonists of the Human D2 Dopamine Receptor: Primary Screen for Antagonists; inhibition, % at 10 µM; actives 2% (n = 340,000); HEK293 TREx D2 cells, calcium flux, dopamine EC80; in the data active = inhibition above about 30%; inactive = below that, where a call was filed; note: 0% is about no effect
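Read-out: kinetic calcium fluorescence (1 cycle/s) in inducible HEK293 T-REx D2 cells after an EC80 dopamine addition that followed 180 s compound preincubation. Loss of the dopamine response indicates antagonism.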
D2 PAM-2: Beta-Arrestin HTS for Positive Allosteric Modulators of the Human D2 Dopamine Receptor: Potentiators; AID 624464, 2012; D(2) dopamine receptor (Homo sapiens), P14416; DiscoveRx D2 beta-arrestin cells, luminescence, 90 min; 100% = 57 uM dopamine signal; potentiation, % (test concentration not listed); actives 0.23% (n = 360,000); in the data active = potentiation above about 50%
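D2 cells co-treated with compound plus 50 nM dopamine (EC20) for 90 min at 37 deg C to detect potentiation. Beta-arrestin recruitment was read as enzyme-fragment luminescence after 1 h at ambient temperature. Full response was set by 57 uM dopamine.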
* hit, by the source's call; ? = inconclusive; . = no result shown.

SMILES | D2 ag-1 | D2 ag-2 | D2 PAM-1 | D2 antag | D2 PAM-2
CCC(=O)Nc1ccc(-c2nnc3c4ccccc4c(C)nn23)cc1 | . | 0 | -9 | . | .
Cc1cc(Cl)ccc1NC(=O)CS(=O)(=O)c1cccc2nsnc12 | . | 0 | 9 | . | .
Cc1ccc(-c2cc(C(=O)Nc3c(C(=O)c4ccc(C)c(F)c4)oc4ccccc34)no2)cc1 | . | 3 | -11 | . | .
Cc1ccc(S(=O)(=O)N(C(=O)c2ccncc2)c2ccc(OC(=O)c3ccncc3)c3ccccc23)c(C)c1 | ? | . | . | . | 90*
CCOC(=O)c1ccc(NS(=O)(=O)c2cc(-c3onc(C)c3C)ccc2C)cc1 | . | -1 | 2 | . | .
O=C1c2oc3ccccc3c(=O)c2C(c2ccccc2F)N1Cc1ccc2c(c1)OCO2 (stereo not given) | . | -1 | -4 | . | .
CCOc1cc2[nH]c(=O)n(CCC(=O)NCCc3ccc(OC)c(OC)c3)c(=O)c2cc1OCC | -1 | 0 | 35* | -3 | 7
COc1ccc(OC)c(NC(=O)c2ccc(OCC(=O)N3CCOCC3)c(OC)c2)c1 | 1 | 10 | -9 | -14 | -4
COC(=O)c1ccccc1-c1ccc(/C=N/NC(=O)c2cc3ccccc3o2)o1 | -2 | 0 | -17 | -14 | -28
Cc1ccc(C)c(Nc2c(F)c(F)c(F)c(F)c2C(=O)O)c1 | 4 | 0 | 32* | -2 | 13
COc1ccc(NS(=O)(=O)c2cccc(C(=O)NCC(c3ccco3)N(C)C)c2)cc1 (stereo not given) | 0 | 0 | -13 | 37* | -40
COc1ccccc1C(=O)Nc1nnc(SCc2cc(=O)c3ccccc3[nH]2)s1 | . | -1 | 15 | . | .
CC(C)c1ccc(NC(=S)N2CCN(Cc3ccccc3)CC2)cc1 | -3 | 0 | 3 | -15 | -4
Cc1nc(C(=O)NCC(=O)c2ccccc2)c(C(F)(F)F)o1 | -5 | 0 | -1 | 32* | -1
O=C(CN1CCN(S(=O)(=O)c2cc(Cl)ccc2Cl)CC1)Nc1cccc(F)c1 | . | -1 | -5 | . | .
Nc1nnc(-c2ccccc2F)s1 | -2 | 1 | 11 | 45* | -5
O=C(C1COc2ccccc2O1)N1CCc2ccccc21 (stereo not given) | 0 | 0 | 5 | 35* | 26
O=C(CN1CCc2ccccc2C1)N1CCN(S(=O)(=O)c2ccccc2)CC1 | 6 | 35* | -11 | 7 | -5
COc1ccc(CCNC(=O)C(=O)NCC(c2cccs2)S(=O)(=O)c2ccc(F)cc2)cc1 (stereo not given) | . | 1 | 10 | . | .
CC(C)Cc1nnc(NC(=O)c2cc(-c3ccncc3)nc3ccccc23)s1 | 3 | 1 | 18 | 3 | 3
CCCCC(=O)NC(=S)Nc1ccccc1C(=O)Nc1ccccc1 | -5 | -1 | -4 | 4 | -16
Fc1ccc(-c2csc(N3CCOCC3)n2)cc1 | -1 | -2 | 6 | -1 | -2
Cn1c(=O)c2c(-c3ccc(Br)cc3)n(Cc3ccc(F)cc3)cc2n(C)c1=O | . | 1 | -5 | . | .
C=CCn1c(Oc2cc(C)ccc2C)nc2c1c(=O)n(C)c(=O)n2C | 0 | -1 | 15 | 30* | 16
CC1(C(=O)NCc2ccccc2)Cc2c(-c3ccc4c(c3)OCO4)ccnc2O1 (stereo not given) | 5 | . | . | . | -13
SMILES | D2 ag-1 | D2 ag-2 | D2 PAM-1 | D2 antag | D2 PAM-2
Cn1c(NCCO)nc2c1c(=O)n(Cc1ccccc1Cl)c(=O)n2C | . | 0 | -3 | . | .
COc1cc2[nH]cc(C(=O)NCCc3ccccc3)c(=O)c2cc1OC | 3 | -2 | 39* | -16 | -3
NC(=O)C1CCN(C(=O)NC2CC(=O)N(c3ccc4c(c3)OCCO4)C2)CC1 (stereo not given) | -9 | 0 | -8 | 46* | -31
COc1ccc(CN2CCCC(C(=O)Nc3cccc(-n4cccn4)c3)C2)cc1 (stereo not given) | -1 | 0 | -24 | 79* | -33
Cc1sc2nc(C3CC3)nc(SCC(=O)NCc3ccco3)c2c1C | 6 | 0 | 11 | 8 | -15
Cn1c(Cc2ccccc2)nnc1SCC(=O)N1CCOCC1 | -2 | 1 | 3 | -23 | -3
C#CCn1c2ccccc2c2nc3ccccc3nc21 | 1 | 0 | 14 | -13 | -1
O=C(NNc1nc2c(F)cc(F)cc2s1)C1=COCCO1 | 0 | -1 | 2 | 39* | -1
Cc1cc(C)c(OCCCCNCc2ccccc2)c(Cl)c1 | -2 | -1 | -14 | 49* | -20
O=C(c1ccc2c(c1)N(Cc1cccc(Cl)c1)C(=O)c1ccccc1S2)N1CCOCC1 | . | -1 | 5 | . | .
O=C(COC(=O)Cn1nc(-c2ccccc2)oc1=O)Nc1ccc(F)cc1 | 7 | -1 | 4 | 3 | 65*
O=C(COC(=O)C1CCN(S(=O)(=O)c2cc([N+](=O)[O-])ccc2Cl)CC1)Nc1ncc(Cl)cc1Cl | 3 | 1 | -7 | 14 | 70*
CC(C)N(c1ccccc1)c1ccc(NC(=S)NCCN(C)C)cc1 | 5 | 1 | -29 | 82* | 0
O=C1/C(=C\c2cccc(O)c2O)SC(=S)N1Cc1ccccc1 | 3 | . | 14 | . | -5
COc1ccc(NC(=S)N2CCC(N(C)CC3CCCO3)CC2)cc1 (stereo not given) | 0 | -3 | 13 | 30* | -6
O=C(Nc1ccccc1)/C(=C/c1ccccc1)NC(=O)c1ccco1 | 4 | 1 | 3 | 30* | 14
COc1ccc(-c2cc(C(=O)NC(C)c3ccccn3)c3ccccc3n2)cc1OC (stereo not given) | 12 | 0 | 44* | -29 | 6
CC1(C(=O)NCc2ccc(F)cc2)Oc2ccccc2NC1=O (stereo not given) | 0 | 0 | -15 | 76* | 5
COc1cccc(NC(=O)c2oc3ccc(S(=O)(=O)N(C)C4CCCCC4)cc3c2C)c1 | . | 0 | -7 | . | .
Cc1ccc(C)c(N2CCN(S(=O)(=O)c3ccc(-c4coc(C)n4)cc3)CC2)c1 | . | 1 | 11 | . | .
CCOC(=O)CSc1nc(C)nc2c1sc1nc(C)c(C(C)=O)c(-c3ccc(OC)cc3)c12 | -2 | 3 | 5 | 40* | -9
